Shown are actives, neighbours in structure and some others; about 2.7% of the full set was active somewhere.
Integrin act MD = activators of alpha7 integrin expression for muscular dystrophy | hit rate 0.064% among 350,000 | AID 624291 | Potency, µM (titrated, usually from 38.3 µM), for the others: at the highest dose activation, actives largely listed as activators | alpha7betagal myoblasts, beta-gal FDG fluorescence, 48 h;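 note: 100% = response of the positive control SU9516; nearly all actives have a fitted effect of over 60% in size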
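alpha7betagal+/- myoblasts (passage 13, 250/well) treated 48 h at 37C with compounds at 1:260 dilution of DMSO stock. Lysed, then beta-galactosidase activity read as FDG fluorescence (ex 480/em 540) after 30 min, with pre-read for autofluorescence.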
HEK293 tox = cytotoxicity in counter-screen for GLP-1R inverse agonists. HEK293 cAMP-luciferase reporter cells, luminescence, 24 h. Potency, µM (titrated, usually from 38.3 µM), inactives show top-dose activity change, negative = inhibition, hits mostly inhibitors. hit rate 0.13% among 410,000;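 note: loss of luciferase light is scored as toxicity; % is set by controls: 0 for no effect and ±100 for the full control effect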
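A 23 nL compound transfer followed 12 hours of cell culture at 37 deg C; exposure then lasted 24 hr. Luciferase assay detection reagent was dispensed and plates read for luminescence after a 12 min room-temperature wait.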
GLP-1R agonist = agonists of human GLP-1 receptor; P43220; Potency, µM (titrated, usually from 45.6 µM), for the others: top-dose activation, actives largely listed as activators; AID 624172; HEK293 GLP-1R CRE-luciferase, luminescence, 4-6 h; cells express a hypersensitive GLP-1R form; hit rate 0.007% among 380,000; note: % of control where 0% means no effect
Target sequence (P43220 whole entry, looked up): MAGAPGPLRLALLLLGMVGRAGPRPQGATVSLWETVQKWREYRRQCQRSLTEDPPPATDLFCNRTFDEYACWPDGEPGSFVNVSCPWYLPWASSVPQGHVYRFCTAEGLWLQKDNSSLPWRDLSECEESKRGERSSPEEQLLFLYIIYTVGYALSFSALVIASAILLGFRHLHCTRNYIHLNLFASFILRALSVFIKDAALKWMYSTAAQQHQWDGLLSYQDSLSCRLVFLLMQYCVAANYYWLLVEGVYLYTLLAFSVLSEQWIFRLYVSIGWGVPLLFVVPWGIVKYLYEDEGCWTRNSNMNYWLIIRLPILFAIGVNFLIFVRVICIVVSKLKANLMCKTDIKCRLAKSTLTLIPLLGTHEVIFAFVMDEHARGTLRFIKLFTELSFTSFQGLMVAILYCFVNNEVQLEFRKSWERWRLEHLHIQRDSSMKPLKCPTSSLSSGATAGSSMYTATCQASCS
GLP1R inv ag = inverse agonists of human GLP-1 receptor. Potency, µM (series often up to 38.3 µM), for the others: at the highest dose activity change, negative = inhibition, most hits filed as inhibitors. HEK293 GLP-1R CRE-luciferase, luminescence, 24 h; GLP-1R form is constitutively active. AID 624417. P43220. hit rate 1.6% among 410,000; note: % is set by controls: 0 for no effect and ±100 for the full control effect; nearly all actives have a fitted effect of over 55% in size
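Inverse agonism was detected as reduced cAMP-driven luciferase luminescence after 24 h compound treatment. The cells were HEK293 clones expressing constitutively active human GLP-1R with the reporter. Reporter-only and GPR119 cell lines served as counterscreen controls.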
BRCA1 expr act = BRCA1 expression activation. MCF7-BRCA1-FFLuc reporter, luminescence, 48 h; response scale: scaled: vehicle 0%, 10 µM genistein 100%. Potency, µM (titrated, usually from 46.1 µM), without a hit: at the highest dose activation, usual class: activators. hit rate 1.1% among 380,000; note: nearly all actives have a fitted effect of over 80% in size
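Luminescence from a BRCA1-driven firefly luciferase in MCF7 cells was the read-out, taken 15 min after substrate addition following 48 h compound exposure at 37 °C. Data were normalized to a 10 microM genistein control and DMSO vehicle.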
* = called active by the depositor; ? = inconclusive; . = no result given; [ ] = dose if it differs, or a comment. Calls come from the whole dose curve; as a rule, active = well fitted curve in the direction sought with a large enough effect; inconclusive = small, poorly fitted or top-dose-only effect, or another doubt; inactive = no such curve, though single readings can be large; an effect the other way counts as inactive or inconclusive. Potency is the fitted concentration of half-maximal effect.

SMILES	Integrin act MD	HEK293 tox	GLP-1R agonist	GLP1R inv ag	BRCA1 expr act
Cc1occc1C(=O)NCCCCNC(=O)c1ccoc1C	0.5%	-2.0%	-1.8%	3.0%	5.4%
OCC1(Cc2ccccc2F)CCCN(CC2CCCCC2)C1 (stereo not given)	-8.0%	-16.8%	23.8%	?	-0.6%
COC1=C(OC)C(=O)C(CC=C(C)CCC=C(C)CCC=C(C)CCC=C(C)CCC=C(C)CCC=C(C)CCC=C(C)CCC=C(C)CCC=C(C)CCC=C(C)C)=C(C)C1=O	.	.	1.8%	.	.
CCC1CN(C(=O)NCc2cccc(OC)c2)c2cc(Cl)ccc2O1 (stereo not given)	5.7%	0.0%	12.8%	11.2µM*	-34.9%
COc1cccc(-n2c(SCC(=O)Nc3cccc(C)c3)nc3c([nH]c4ccccc43)c2=O)c1	.	-9.3%	1.2%	-14.7%	-45.7%
O=C(COC(=O)[C@H](Cc1c[nH]c2ccccc12)NC(=O)c1ccc(Cl)cc1)Nc1ccc2c(c1)OCO2	1.7%	-2.1%	-1.7%	-4.2%	0.4%
Cc1ccc(CCNC(=O)c2sc3nc4n(c(=O)c3c2C)CCCC4)cc1	.	0.8%	.	-13.2%	.
CSc1ccc(-c2nnc(NC(=O)c3ccc4c(c3)OCCO4)o2)cc1	.	2.0%	.	1.7%	.
O=C(NCc1ccccn1)c1cc(-c2ccccc2)nc2ccccc12	-3.5%	-5.0%	-0.2%	11.7%	-3.1%
CCCCN(CC)CCNc1ncnc2onc(-c3ccc(Cl)cc3)c12	.	-16.3%	0.5%	-1.2%	4.7%
Cc1cc2nc(-c3ccc(SCc4ccccc4C#N)nc3)[nH]c2cc1C	-11.6%	?	-1.7%	?	62.8%
O=C(CCSc1ccccc1)Nc1nccs1	-9.8%	4.6%	-14.4%	-0.2%	10.5%
Cc1ccc(NC(=O)CCC(=O)c2cccs2)c(O)c1	6.2%	4.7%	4.5%	7.9%	11.2µM*
CC1CCc2sc(C(=O)NC3CCCCC3)cc2C1 (stereo not given)	-1.3%	-2.0%	7.2%	1.9%	11.2µM*
O=C(COc1ccc2c(c1)OCO2)Nc1ccccc1C(F)(F)F	15.9%	1.3%	26.9%	?	10µM*
CCCC(O)(c1ccccc1)C(CN1CCOCC1)c1ccccc1 (stereo not given)	-43.3%	0.4%	3.1%	?	-26.3%
Cc1ccc(C)c(OCCC(=O)OCC(=O)Nc2cc(S(=O)(=O)N3CCCCC3)ccc2C)c1	-18.0%	13.9%	4.5%	?	-4.7%
COc1cccc(/C=N/Nc2nc(Nc3ccccc3)nc(-n3nc(C)cc3C)n2)c1O	-42.9%	?	-16.9%	?	-70.4%
Cc1ccc(NC(=O)Cn2c(=O)oc3cc(S(=O)(=O)NCc4ccccc4)ccc32)cc1	.	-0.4%	.	?	0.0%
O=C(CCNC(=O)c1ccccc1Cl)NCCCSc1ccccc1	-23.5%	-24.8%	-5.2%	-8.9%	1.9%
Cc1cc(C)c(S(=O)(=O)/N=C2/C=C(Sc3ncn[nH]3)C(=O)c3ccccc32)cc1C	-56.6%	?	-33.4%	10µM*	-91.0%
Cc1ccc(C(C#N)c2ccc(C(=O)c3ccc(F)cc3)cc2)cc1 (stereo not given)	-14.3%	13.4%	-2.9%	11.2µM*	0.0%
O=C(N1CCN=C1SCc1cccnc1)C12CC3CC(CC(C3)C1)C2	-25.7%	3.4%	-9.6%	3.55µM*	-29.7%
O=C(CC(c1ccccc1)c1ccccc1O)NCc1ccco1 (stereo not given)	-3.9%	-7.4%	-7.7%	?	-24.3%
O=C(Nc1ccn(Cc2ccccc2F)n1)c1ccc(COc2cccc(Br)c2)cc1	0.0%	-1.7%	-11.2%	3.16µM*	-69.9%
SMILES	Integrin act MD	HEK293 tox	GLP-1R agonist	GLP1R inv ag	BRCA1 expr act
Cc1ccccc1Nc1nc(N)nc(COC(=O)c2ccco2)n1	2.7%	17.8%	12.2%	29.5%	3.98µM*
CCCCNS(=O)(=O)c1ccc(NC(=O)C(Sc2ccccc2)c2ccccc2)cc1 (stereo not given)	-57.5%	-11.8%	-5.0%	4.47µM*	-77.4%
CCC(=O)c1ccc(OCc2ccc(C(=O)c3ccccc3)cc2)cc1	-35.8%	17.7%	-0.3%	10µM*	-9.5%
O=C(NC(c1ccc(Cl)cc1)c1ccsc1)C1CCN(Cc2ccc(Oc3ccccc3)cc2)CC1 (stereo not given)	.	-23.7%	1.7%	10µM*	-52.1%
O=c1cc(N2CCCCC2)c(-c2ccccc2)nn1Cc1ccc(F)cc1	3.6%	-5.1%	-3.0%	2µM*	-8.7%
CNC(=O)C1CCC(Cn2c(=O)c3sccc3n(CC(=O)NCc3cccc(OC)c3)c2=O)CC1 (stereo not given)	.	1.7%	.	9.8%	.
CCCCCCOc1ccc(C(=N)N(CCCC)CCCC)c2ccccc12	.	.	-7.7%	.	.
Cc1cc(Br)ccc1OCCNCc1ccccc1	12.6%	2.8%	40.2%	8.91µM*	14.1%
CCC(=O)Nc1cccc(NC(=O)c2cc3ccccc3o2)c1	16.5%	-15.7%	1.0%	0.8%	?
COC(=O)c1cnc(SCc2ccc(Cl)cc2)n1C	30.1%	-1.1%[7.66 µM]	6.8%	0.5%[7.66 µM]	11.2µM*
CCC1=C(c2ccc(C)cc2)S(=O)(=O)N=C1N1CCC(C(=O)Nc2ccccc2F)CC1	.	-8.9%	.	9.7%	.
CCNC(=O)COc1ccc(Br)cc1Cl	6.6%	11.4%	5.8%	1.7%	47.3%
CCOc1ccccc1NC(=O)c1nc(S(=O)(=O)Cc2ccccc2F)ncc1Cl	.	.	.	.	0.0%
CCOc1ccc(NC(=O)COc2ccc3c(c2)OCO3)cc1	2.7%	6.8%	19.9%	-6.3%	3.0%
O=C(NNC1=C(C(=O)C(F)(F)F)CCC1)c1cccc(O)c1	-10.3%	1.4%	1.0%	?	-68.1%
COc1ccc(NC(=O)C2CCN(S(=O)(=O)c3ccc4c(c3)CCCC(=O)N4)CC2)cc1Cl	.	2.5%	-5.1%	0.6%	-9.0%
CCC(C)NC(=O)[C@H](CSCc1ccccc1)N1Cc2ccccc2C1=O (stereo not given in full)	-2.4%	-1.8%	-6.2%	11.2µM*	-20.5%
COc1cccc(/C=N/NC(=O)c2ccoc2C)c1O	24.6%	-41.0%	3.2%	1.26µM*	-40.1%
CCCCn1nnnc1C(c1ccccc1)N1CCN(c2ccc(F)cc2)CC1 (stereo not given)	.	6.6%	-1.6%	-25.3%	4.2%
COC(=O)c1ccccc1NC(=O)c1cc[n+]([O-])cc1	3.98µM*	7.3%	-5.1%	13.8%	3.1%
Cc1nc2c(C)c(C)c(C)c(C)c2nc1C	16.0%	13.3%	2.8%	11.7%	3.6%
Cc1ccc(NC(=O)N2CCCC(c3nc(-c4ccc(F)cc4)no3)C2)cc1 (stereo not given)	0.6%	?	1.0%	7.94µM*	31.8%
COc1ccccc1-n1ncc2c(=O)[nH]c(SCC(=O)Nc3cccc(F)c3)nc21	.	4.0%	.	9.1%	.
C/C(=N\NC(=S)NCc1ccccc1)c1cccs1	-11.4%	3.55µM*	19.0%	?	0.0%
COc1ccc(NC(=O)/C=C\C(=O)N(c2ccc(C(C)C)cc2)C(C(=O)NCc2ccco2)c2ccc(C)cc2)cc1 (stereo not given)	.	-19.3%	.	10µM*	.
CCc1nn(CC(=O)NCCOC)c(=O)c2cc3cc(F)ccc3n12	.	0.2%	.	4.8%	.
